Data on ten compounds can be found in PubChem BioAssay (NCI).

About 83,000 compounds went through this panel and 20% of them were active in at least one assay; those are over-represented in the sample as a whole.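 Each cell line was grown in a 96-well plate and treated with one concentration of compound for 48 hours. Values below 10 were considered active.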 Unmarked numbers belong to inactive results. Calls of active or inactive are those of the source.

Some test systems named below: RPMI-8226 leukemia; OVCAR-8 ovarian; OVCAR-5 ovarian; OVCAR-4 ovarian; SK-OV-3 ovarian; IGROV1 ovarian; OVCAR-3 ovarian; HS 578T breast; T-47D breast; BT-549 breast; MDA-MB-435 melanoma; SW-620 colon; MCF7 breast; HCT-116 colon; HCC-2998 colon; KM12 colon; NCI/ADR-RES ovarian.
Common to all, as to experiment: NCI-60 one-dose screen, 48 h (100 = growth as untreated, 0 = no growth, -100 = all killed)
Holding throughout (conditions): 10 µM unless noted

`O=C(CSc1nnc(Nc2ccccc2)s1)NCCc1ccc(F)cc1`: the growth was 145% in the assay with RPMI-8226 leukemia; 117% in the assay on OVCAR-8 ovarian; 92.9% in the assay on OVCAR-5 ovarian; 102% in the assay on OVCAR-4 ovarian; 113% with SK-OV-3 ovarian; -2.38% (active) in the assay on IGROV1 ovarian. For the same compound, the growth in the assay with OVCAR-3 ovarian is 113%; with HS 578T breast it was 119%; in the assay on T-47D breast, 94.8%; in the assay with BT-549 breast, 109%; in the assay with MDA-MB-435 melanoma it was 101%; in the assay with SW-620 colon, 103%. For the same compound, the growth in the assay on MCF7 breast is 109%; in the assay on HCT-116 colon, 99.8%; with HCC-2998 colon it was 99.3%; with KM12 colon it was 111%.

As to `COc1ccc(C2=NNC(c3cc(Cc4ccc(O)c(C5CC(c6ccc(OC)cc6)=NN5)c4)ccc3O)C2)cc1` (stereo unspecified), the growth in the assay with RPMI-8226 leukemia is 26.9%; in the assay on OVCAR-8 ovarian it was 28.8%; with OVCAR-5 ovarian, 112%; in the assay on OVCAR-4 ovarian, 58.3%; in the assay with SK-OV-3 ovarian it was 93.9%; in the assay on IGROV1 ovarian, 35.5%. Also, the growth with OVCAR-3 ovarian is 68.6%; in the assay with HS 578T breast it was 43%; in the assay on T-47D breast, 50.3%; with BT-549 breast, 58.1%; with MDA-MB-435 melanoma, 12.1%; in the assay on SW-620 colon, 30.3%. Also, the growth in the assay with MCF7 breast is 26.1%; in the assay with HCT-116 colon, 28.3%; in the assay on HCC-2998 colon, 55.5%; in the assay on KM12 colon it was 55.4%.

In the case of `O=C(O)c1ccc(NC(=O)c2ccc(Nc3ccnc(C(F)(F)F)c3)cc2)cc1`, the growth in the assay with RPMI-8226 leukemia was 98.3%; with OVCAR-8 ovarian it was 102%; in the assay on OVCAR-5 ovarian, 107%; in the assay with OVCAR-4 ovarian it was 103%; in the assay on SK-OV-3 ovarian, 98.9%; in the assay on IGROV1 ovarian, 105%. In addition, the growth with OVCAR-3 ovarian is 104%; with HS 578T breast, 96.8%; in the assay on NCI/ADR-RES ovarian, 102%; in the assay with T-47D breast, 93.8%; in the assay with MDA-MB-435 melanoma it was 104%; in the assay on SW-620 colon, 105%. The growth with MCF7 breast is 100%; in the assay with HCT-116 colon, 104%; in the assay with HCC-2998 colon, 103%; with KM12 colon, 93.2%.

In the case of `COc1ccc(OC)c2c1[nH]c(=O)c1c3ccccc3cn21`, the growth in the assay on RPMI-8226 leukemia was -21.8% (active); in the assay on OVCAR-8 ovarian, -80.7% (active); in the assay on OVCAR-5 ovarian, -45.1% (active); in the assay on OVCAR-4 ovarian it was -29% (active); in the assay on SK-OV-3 ovarian it was -86% (active); in the assay on IGROV1 ovarian it was -60.7% (active). The growth in the assay with NCI/ADR-RES ovarian is -6.09% (active); in the assay on T-47D breast, -48.3% (active); with BT-549 breast, -11.6% (active); with MDA-MB-435 melanoma it was -97.9% (active); with SW-620 colon it was -59.8% (active); in the assay with MCF7 breast, -78.5% (active). For the same compound, the results for the growth in the assay on HCT-116 colon, with HCC-2998 colon and with KM12 colon were -71.5% (active), -77.4% (active) and -52.6% (active), respectively.

Consider `Cc1cc2cn3c4cccnc4[nH]c(=O)c3c2cc1C`, for which the growth was -5.48% (active) with RPMI-8226 leukemia; -46.1% (active) with OVCAR-8 ovarian; 92.9% in the assay with OVCAR-5 ovarian; 47.9% in the assay on OVCAR-4 ovarian; 81% with SK-OV-3 ovarian; 65% with IGROV1 ovarian. For the same compound, the growth is 29.5% in the assay with OVCAR-3 ovarian; 9.65% (active) in the assay on NCI/ADR-RES ovarian; -21.3% (active) in the assay with T-47D breast; 73.2% in the assay with BT-549 breast; -20.7% (active) with MDA-MB-435 melanoma; -29.5% (active) in the assay on SW-620 colon. For the same compound, the growth was -36.9% (active) in the assay with MCF7 breast, -85.3% (active) with HCT-116 colon, 60% in the assay with HCC-2998 colon and 13.1% in the assay with KM12 colon.

Consider `Cn1cc(-c2nc(-c3c[nH]c4ncc(F)cc34)cs2)c2cccnc21`, for which the growth with RPMI-8226 leukemia was 100%; in the assay with OVCAR-8 ovarian, 105%; in the assay on OVCAR-5 ovarian, 93.4%; in the assay with OVCAR-4 ovarian it was 82.2%; in the assay with SK-OV-3 ovarian, 109%; with IGROV1 ovarian, 108%. In addition, the growth in the assay with OVCAR-3 ovarian is 117%; with NCI/ADR-RES ovarian, 100%; with T-47D breast, 59.9%; in the assay with BT-549 breast, 108%; with MDA-MB-435 melanoma, 98.2%; with SW-620 colon, 104%. Also, the growth in the assay with MCF7 breast is 77.9%; in the assay with HCT-116 colon it was 101%; in the assay on HCC-2998 colon, 81.6%; in the assay on KM12 colon, 99.3%.

In the case of `O=C(CCc1nnc(SCc2ccccc2)s1)c1nc2ccccc2[nH]1`, the growth with RPMI-8226 leukemia is 82.9%; in the assay on OVCAR-8 ovarian, 98.7%; in the assay with OVCAR-5 ovarian, 99.2%; in the assay with OVCAR-4 ovarian it was 85.7%; in the assay on SK-OV-3 ovarian it was 103%; in the assay on IGROV1 ovarian, 103%. The growth was 106% with OVCAR-3 ovarian; 106% in the assay on HS 578T breast; 95% in the assay on T-47D breast; 102% with MDA-MB-435 melanoma; 107% in the assay with SW-620 colon; 95% in the assay on HCT-116 colon. Moreover, the growth in the assay on HCC-2998 colon is 101%; in the assay with KM12 colon it was 110%.

As to `S=C(c1ccccc1)N1CCN(c2cccc(Cl)c2)CC1`, the growth is 86.9% in the assay on RPMI-8226 leukemia; 102% in the assay with OVCAR-8 ovarian; 97.2% with OVCAR-5 ovarian; 120% with OVCAR-4 ovarian; 103% with SK-OV-3 ovarian; 107% with IGROV1 ovarian. Further, the growth in the assay with NCI/ADR-RES ovarian is 103%; with T-47D breast, 96.9%; in the assay with BT-549 breast, 105%; in the assay with MDA-MB-435 melanoma, 81.5%; in the assay on SW-620 colon, 98.5%; in the assay on MCF7 breast, 109%. Further, the values for the growth in the assay on HCT-116 colon, with HCC-2998 colon and in the assay on KM12 colon were 106%, 105% and 92.5%, respectively.

As for `C=Cc1nn2c(CCC(=O)c3nc4ccccc4[nH]3)nnc2s1`, the growth with RPMI-8226 leukemia was 110%; in the assay with OVCAR-8 ovarian it was 108%; in the assay on OVCAR-5 ovarian, 102%; with OVCAR-4 ovarian, 110%; in the assay on SK-OV-3 ovarian it was 106%; in the assay on IGROV1 ovarian, 106%. Moreover, the growth in the assay with OVCAR-3 ovarian is 107%; with NCI/ADR-RES ovarian, 100%; in the assay on T-47D breast, 106%; in the assay on BT-549 breast it was 95.4%; in the assay on MDA-MB-435 melanoma it was 100%; in the assay with SW-620 colon, 102%. For the same compound, the growth was 93.8% in the assay with MCF7 breast, 98.5% in the assay on HCT-116 colon, 98% with HCC-2998 colon and 97.7% in the assay on KM12 colon.

As to `Cn1cc(-c2csc(-c3cn(C)c4ncccc34)n2)c2cc(Br)cnc21`, the growth was 79.3% with RPMI-8226 leukemia; 94.3% with OVCAR-8 ovarian; 88.1% in the assay with OVCAR-5 ovarian; 92.1% in the assay with OVCAR-4 ovarian; 105% in the assay on SK-OV-3 ovarian; 110% with IGROV1 ovarian. Moreover, the growth with OVCAR-3 ovarian was 119%; in the assay with NCI/ADR-RES ovarian, 79.2%; with T-47D breast, 77%; in the assay with BT-549 breast it was 95.2%; with MDA-MB-435 melanoma it was 55.2%; with SW-620 colon, 89.4%. The growth is 70.2% with MCF7 breast, 90.6% in the assay on HCT-116 colon, 98% with HCC-2998 colon and 83.1% in the assay with KM12 colon.
